# Source: PubChem (National Center for Advancing Translational Sciences (NCATS))
# A selection: hits, their analogues and other compounds. The true share with any hit is near 2.4%.
# D2 ag-1 = D2 dopamine receptor (human) agonism; P14416; activation, % at 2 µM; AID 485358; 340,000 compounds, 0.53% hits; HEK293 T-REx D2 cells, calcium flux agonist mode;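 active means activation over 3 SD above normal in the single-dose calcium agonist read, cut at about 30% in these data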; further: 0% is about no effect
# Target sequence (P14416 whole entry, looked up): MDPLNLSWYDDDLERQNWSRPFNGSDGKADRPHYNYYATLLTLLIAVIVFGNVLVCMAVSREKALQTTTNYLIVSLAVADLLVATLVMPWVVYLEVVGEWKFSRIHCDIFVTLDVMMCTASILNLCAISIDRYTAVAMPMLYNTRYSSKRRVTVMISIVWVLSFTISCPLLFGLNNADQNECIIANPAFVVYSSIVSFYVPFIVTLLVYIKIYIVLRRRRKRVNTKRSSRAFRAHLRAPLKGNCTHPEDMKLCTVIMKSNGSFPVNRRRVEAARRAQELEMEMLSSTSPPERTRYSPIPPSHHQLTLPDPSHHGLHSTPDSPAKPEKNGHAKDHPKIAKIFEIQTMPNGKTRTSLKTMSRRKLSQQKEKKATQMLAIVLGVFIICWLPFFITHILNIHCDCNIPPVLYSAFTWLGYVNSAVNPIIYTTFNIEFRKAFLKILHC
#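 Agonism is scored from calcium flux in a force-coupled, inducible HEK293 cell line expressing D2, read kinetically for 180 s after compound addition against dopamine controls.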
# D2 ag-2 = agonists of human D2 dopamine receptor (beta-arrestin) | activation, % (concentration not given with the values) | 360,000 compounds, 0.084% hits | DiscoveRx PathHunter D2 beta-arrestin, luminescence, 90 min; 100% = 57 uM dopamine signal | AID 624465 | P14416; in the data active means activation above about 40%
#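 DiscoveRx PathHunter D2 beta-arrestin cells (2,100/well) attached overnight, then compound-stimulated 90 min at 37 C in HBSS/10 mM HEPES/0.1% Tween-20 buffer; beta-galactosidase complementation read by luminescence after 1 h at ambient temperature. Dopamine 57 uM final (EC100) as control.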
# D2 antag = antagonizes the human D2 dopamine receptor. 340,000 compounds, 2% hits. AID 485344. P14416. HEK293 TREx D2 cells, calcium flux, dopamine EC80. inhibition, % at 10 µM; in the data active means inhibition above about 30%; inactive means below that, where a call was filed; further: 0% is about no effect
#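 Inhibition of EC80 dopamine-driven calcium flux, recorded kinetically, defines activity here; cells are a tetracycline-induced HEK293 T-REx line expressing force-coupled D2.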
# D2 PAM-1 = D2 dopamine receptor (human) potentiation. P14416. HEK293 T-REx D2, calcium flux, EC20 dopamine potentiation. potentiation, % at 10 µM. 340,000 compounds, 0.34% hits. AID 485347;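 active means potentiation over 3 SD above the plate norm, cut at about 30% in these data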; further: 0% is about no effect
#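 Using a no-wash calcium dye in inducible, force-coupled HEK293 Trex cells expressing D2, we tracked fluorescence each second for 180 s after compound, then for 180 s after EC20 dopamine to detect augmented signalling.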
# D2 PAM-2 = human D2 receptor positive allosteric modulation | 360,000 compounds, 0.23% hits | AID 624464 | P14416 | potentiation, % (no concentration beside the values) | DiscoveRx D2 beta-arrestin cells, luminescence, 90 min; 100% = 57 uM dopamine signal; in the data active means potentiation above about 50%
#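 PathHunter beta-arrestin assay in DiscoveRx D2 cells. Compounds were added with an EC20 of dopamine (50 nM final) for 90 min at 37 deg C. Luminescence was read 1 h after detection reagent, with 57 uM dopamine as the EC100 control.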
# An asterisk follows results filed as active; ? = inconclusive; . = no result shown.
SMILES,D2 ag-1,D2 ag-2,D2 antag,D2 PAM-1,D2 PAM-2
CN(CCOc1ccc(F)cc1)Cc1ccccc1,-1.1,-1.9,18.6,-6.6,-28.8
CCOc1ccc(-n2cc(-c3ccccc3)c3c(N4CCC(C)CC4)ncnc32)cc1,0.5,.,.,17.6,.
Cn1c(Cn2c(=O)sc3ccccc32)nnc1SCC(=O)NCc1ccco1,0.6,-7.4,12.2,-9.8,-0.7
Cc1nc(NCc2ccco2)[nH]c(=O)c1CCC(C)C,3.4,12.0,30.3*,.,11.2
COc1ccc(Cl)cc1NC(=O)NCC1CCN(C(=O)OC(C)(C)C)CC1,-0.7,-7.9,95.4*,-33.3,-15.9
Nc1ccc(O)cc1C(=O)OCC(=O)c1ccc(C2CCCCC2)cc1,0.4,12.8,-6.6,-3.7,76.8*
CCn1cc(S(=O)(=O)N2CCN(Cc3cccc(Cl)c3)CC2)cn1,0.5,-2.1,33.5*,-9.5,-11.2
CCCc1cc(C(=O)Nc2cccc(Cl)c2)no1,0.8,-6.1,33.1*,-24.3,-15.7
O=C(NC1CCCCC1)C(c1ccncc1)N(C(=O)c1csnn1)c1ccc(F)cc1 (centres undefined),0.5,-1.2,37.0*,-1.0,-14.1
COc1ccc(-n2nc([N+](=O)[O-])c(=NCCc3ccccc3)n2O)cc1,-0.7,?,-9.4,13.7,131.2*
CCCN(Cc1cccs1)C(=O)Nc1ccc(F)c(Cl)c1,-1.0,.,.,-0.9,.
O=C(Cc1ccccc1)NCC(=O)N1CCCC1,1.5,-2.8,34.6*,5.2,-6.3
COCCCNC(=O)c1ccc(Cn2c(=O)c3ccccc3n(Cc3c(C)cc(C)cc3C)c2=O)cc1,0.2,.,.,7.9,.
O=C(c1cccc(F)c1)N1CCN(C(=O)C(c2ccccc2)c2ccccc2)CC1,-2.9,9.2,31.1*,.,-4.3
CCOCCCNCc1ccc(OC)c(OC)c1,-0.7,-1.0,36.2*,-5.6,-13.2
O=C(CN1CCc2ccccc2C1)Nc1ccccc1N1CCCCCC1,-0.6,-1.4,-39.8,3.3,-22.0
CCc1c(C)sc2nc(C(C)C)nc(SCC(=O)N3CCc4ccccc4C3)c12,-0.4,-0.9,43.7*,-1.9,-2.0
Cc1cc(C)cc(C(=O)OCC(=O)N2CCCCCC2)c1,-0.2,1.3,41.8*,-23.4,-0.6
CCN(CC)c1ccc2cc(-c3nnc(-c4ccncc4)o3)c(=O)oc2c1,88.4*,-1.2,66.3*,.,-12.0
CCc1nnc(NC(=O)CN2CCN(c3nc(-c4ccccc4)cs3)CC2)s1,-0.5,2.7,31.5*,-0.6,1.3
CCN(C(=O)COC(=O)c1c(-c2ccccc2)noc1C)c1c(N)n(Cc2ccccc2)c(=O)[nH]c1=O,.,0.5,.,.,-7.7
Cc1ccc(Nc2nc(N)c([N+](=O)[O-])c(N3CCOCC3)n2)cc1C,-2.2,-9.0,3.3,20.9,-6.4
CCC1CCCCN1C(=O)CSc1nc(-c2ccc(OC)cc2)cc(C(F)(F)F)n1 (centres undefined),0.7,.,.,-4.5,.
CCOc1ccc(-c2csc(-c3c(N)c(C(=O)c4ccc5c(c4)OCO5)n4ccccc34)n2)cc1,-1.2,.,.,14.6,.
Cc1ccc(-c2nn(-c3ccccc3)cc2C(=O)NCCCN2CCOCC2)cc1,0.1,6.6,31.0*,-15.1,-39.2
SMILES,D2 ag-1,D2 ag-2,D2 antag,D2 PAM-1,D2 PAM-2
COc1ccc(-c2nc(CSc3nncn4c3cc3sccc34)c(C)o2)cc1OC,-0.3,.,.,2.0,.
CCCOc1ccc(-c2c(C(=O)N/N=C/c3cccs3)nnn2-c2nonc2N)cc1,-0.3,1.3,19.1,48.6*,3.9
Cc1c(CNC(C)CCc2ccccc2)c(C(=O)O)c(C)n1Cc1ccc(F)cc1Cl (centres undefined),.,.,.,0.3,.
C=CCn1c(Sc2ccccc2)nc2c1c(=O)[nH]c(=O)n2C,1.2,-2.5,-11.2,1.3,-5.5
COC(=O)c1ccc(NC(=O)c2cn(-c3ccccc3)nc2-c2ccncc2)cc1,-0.3,3.9,91.4*,-19.3,-12.9
COc1ccc(-c2cc3c(=O)n(CC(=O)NCc4ccc(Cl)cc4)ncn3n2)cc1,-0.4,-4.5,-18.5,-0.9,-2.1
OCC1(Cc2ccccc2)CCN(Cc2cnn(-c3ccccc3F)c2)CC1,0.3,-2.1,31.2*,-21.5,-18.4
Cc1nnc(SCC(=O)NCc2ccc(N(C)C)cc2)c2nn(-c3ccccc3)c(C)c12,-0.3,.,.,4.2,.
CC(Sc1nc(-c2ccccc2)cc(C(F)(F)F)n1)C(=O)O (centres undefined),-0.6,-2.5,3.9,17.7,-5.2
Cc1ccc(-c2nc3ccccc3c(=O)n2O)cc1,-0.4,-5.4,-10.8,21.8,0.7
O=C1CC(c2nc(-c3ccc(Cl)cc3)no2)CN1c1ccc2c(c1)OCCO2 (centres undefined),1.1,.,.,-9.0,.
COCCn1c(-c2ccc(-c3ccccc3Cl)o2)nc2c1c(=O)[nH]c(=O)n2CC(C)C,-0.4,-1.7,-2.9,-1.3,-13.6
Cc1ccc(-c2nnc(SCC(=O)NC3CCCC3)nc2-c2ccc(C)cc2)cc1,.,.,.,3.1,.
C/C=C\C(=O)Nc1cccc(C2=NOC3(C2)C[C@@H](C(N)=O)N(C(=O)C2(C)CC2)C3)c1 (some centres undefined),-0.7,-2.1,34.3*,11.1,-6.7
COc1ccc(C2OC[C@H]3O[C@H](O)[C@H](NC(C)=O)[C@@H](O)[C@@H]3O2)cc1 (some centres undefined),2.2,6.7,52.9*,1.4,8.3
CN(C)S(=O)(=O)N1CCCN(S(=O)(=O)N(C)C)CC1,0.9,-1.8,-6.4,42.0*,-10.1
COc1cc(C2C(C(=O)OC(C)C)=C(C)N=C3SCCC(=O)N32)ccc1OCc1ccccc1 (centres undefined),0.8,.,.,7.2,.
COc1ccc(NS(=O)(=O)c2cccc(C(=O)NC3CCN(Cc4ccccc4)CC3)c2)cc1,0.4,-0.7,16.0,-7.5,-24.0
Cc1ccc(NC(=O)CNC2CCCCC2)cc1Cl,0.2,-8.4,30.3*,10.4,-6.1
COc1cc(C(=O)NC2CC(=O)N(c3cccc(F)c3)C2)cc(OC)c1OC (centres undefined),.,.,.,4.1,.
CN(C)CCCn1c(SCC(=O)Nc2sc3c(c2C#N)CCCC3)nnc1-c1ccncc1,-0.2,-0.3,39.1*,-3.7,-14.7
S=C(Nc1ccc(Cl)cc1)c1nc2ccccc2s1,-0.3,-3.1,-6.5,1.7,-17.5
O=C(CCn1c(=O)c2cccn2c2ccccc21)Nc1ccc(F)cc1,1.4,-3.6,61.4*,4.7,-21.7
COc1ccc(Cl)cc1NC(=O)NCc1ccco1,0.4,-5.4,17.6,-16.2,-10.5
CCCN(C(=O)COc1cc(=O)n(CC)c2ccccc12)c1ccc(C(C)C)cc1,-0.5,.,.,1.1,.
CC(C)C(=O)NNC(=O)CN1CCN(c2nc(-c3ccccc3)cs2)CC1,1.6,-3.1,-0.6,2.5,-2.2
CN(C)C1=NC[C@H](Cc2ccccc2)N1CCc1cccc(F)c1,0.1,-4.4,0.5,4.0,-20.5
